Data on 15 molecules can be found in PubChem BioAssay (EPA / NIEHS).

Inconclusive results are not listed. Activity calls are given as the source filed them. Rule for the calls: active = hit-call score of the fitted dose curve at least 0.9, where 1 is the maximum; inconclusive = response in the unintended direction; inactive = score below 0.9.

The experiment in a line: IUF_NPC2-5_cytotoxicity_72hr: Cytotoxicity Assessment at 72 hours in the Leibniz Research Institute for Environmental Medicine (IUF) Neural Progenitor Cell Migration and Differentiation Assay for Cytotoxicity (NPC2-5) (AID 2284306).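 Note: LDH release into supernatant measured by resorufin fluorescence marking membrane damage.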 As to the method:
IUF_NPC2-5 is a cell-based, multiplexed assay that uses hNPC, a human primary neural progenitor cells, with measurements taken at 72 or 120 hours after chemical dosing in a 96-well plate. Human neural progenitor cells (hNPC) are generated from human fetal brain cortex at gestational week (GW) 16-19. In the neural progenitor cell migration and differentiation assay (NPC2-5), hNPCs grown as spheres are plated on an extracellular matrix and migrate and differentiate out of the sphere core. The processes radial glia migration, neuronal and oligodendrocyte migration as well as neuronal differentiation, neuronal morphology and oligodendrocyte differentiation are studied using automated phase contrast imaging and automated fluorescence imaging in combination with high content image analysis. In parallel, the cell viability is assessed using an alamar blue viability assay and the cytotoxicity using a lactate dehydrogenase dependent membrane integrity assay.IUF_NPC2-5_cytotoxicity_72hr is one of 12 assay components measured from the IUF_NPC2-5 assay. It is designed to measure the cytotoxicity at 72 hr as assessed by membrane integrity related to the LDH dependent reduction of resazurin to resorufin in the supernatant of each well. The cytotoxicity is measured as fluorescence signal (relative fluorescence unit) in a multiplate reader. Data from the IUF_NPC2-5_cytotoxicity_72hr component was analyzed at the endpoint IUF_NPC2-5_cytotoxicity_72hr in the positive analysis fitting direction relative to the dynamic range and baseline of activity. Using a type of viability reporter, gain-of-signal activity can be used to understand cytotoxicity effects.
Culture protocol: After the cell expansion period the cells are cultured for up to four weeks in which they are passaged every week as described in 3.6. Between one to three days after passaging spheres at a size of 0.3 mm are picked for the test method. For the assessment of neural progenitor cell migration and differentiation, the spheres are plated on poly-D-lysine/laminin coated 96-well flat bottom plates in differentiation medium (N2) to initiate migration and differentiation. Thereby one 0.3 mm big sphere is plated in the middle of a well. The differentiation medium consists of DMEM and Ham's F12 at a ratio of 3 to 1 supplemented with 1% N2 and 1% penicillin and streptomycin. Within 5 days NPCs radially migrate out of the sphere core and differentiate into radial glia cells (nestin positive), neurons (TUBB3 positive), oligodendrocytes (O4 positive) and astrocytes (GFAP positive). Cultivation during the test method is performed at 37C and 5% CO2 at a ph of 7.2-7.6.Exposure: 0.3 mm big hNPC are plated in the already prepared test conditions. Exposure starts at day 0 of differentiation and is continued over five days of differentiation until the experiment is terminated. Cells are fed with fresh medium at day 3 of differentiation. Therefore, half of the test condition solution (e.g. solvent control or compound dilution) is replaced by freshly prepared test condition solution.Test Method: Migration distance and cytotoxicity is determined after 72 hours based on brightfield images of each well. The assay is terminated by the assessment of cell viability and cytotoxicity as well as cell fixation after 120 h. Immunocytochemistry is performed for Hoechst positive nuclei, TUBB3 positive neurons and O4 positive oligodendrocytes. On the ICC images, migration after 120 hours, neuronal and oligodendrocyte number, neuronal morphology and neuron/oligodendrocyte specific migration is assessed. immunocytochemical staining (ICC) generates an image for each sphere. The plates are scanned using an automated high content imaging device and all nuclei and their positions are determined automatically based on their intensity and size. Images are imported to the Omnisphero software to run the image analysis that measures the following endpoints. […]
`COP(=S)(OC)SCn1nnc2ccccc2c1=O`: the result was inactive.

For the molecule `CCNC(=O)NC(=O)C(C#N)=NOC`, the result was inactive.

In the case of `O=C(Nc1ccccc1-c1ccc(Cl)cc1)c1cccnc1Cl`, the call was inactive.

In the case of `CN/C(=N\[N+](=O)[O-])NCc1cnc(Cl)s1`, the molecule was classed as inactive.

Turning to `N#CN=C1SCCN1Cc1ccc(Cl)nc1`, the molecule was called inactive.

Turning to `CNC(=O)Oc1cccc2ccccc12`, the call was inactive.

Turning to `CC1(C)C(C=C(Cl)Cl)C1C(=O)OC(C#N)c1cccc(Oc2ccccc2)c1` (stereo not given), the molecule was called inactive.

Regarding `CCOP(=O)(OCC)Oc1nc(Cl)c(Cl)cc1Cl`, the molecule was classed as inactive.

For the molecule `Cc1c(COC(=O)[C@@H]2[C@H](/C=C(\Cl)C(F)(F)F)C2(C)C)cccc1-c1ccccc1`, the molecule was classed as inactive.

As for `COC(=O)N(C(=O)N1CO[C@@]2(C(=O)OC)Cc3cc(Cl)ccc3C2=N1)c1ccc(OC(F)(F)F)cc1`, the molecule was classed as inactive.

Take `CS(=O)(=O)c1ccc(C(=O)C2C(=O)CCCC2=O)c([N+](=O)[O-])c1`: the call was inactive.

Consider `CC(C)(C)C(=O)C(Oc1ccc(Cl)cc1)n1cncn1` (stereo not given), for which the result was inactive.

As for `CCSC(=O)N1CCCCCC1`, the molecule was called inactive.

Turning to `CO/N=C(/C1=NOCCO1)c1ccccc1Oc1ncnc(Oc2ccccc2Cl)c1F`, the molecule was classed as inactive.

Regarding `CS(=O)(=O)c1cc(C(F)(F)F)ccc1C(=O)c1cnoc1C1CC1`, the call was inactive.
